Measurements: paper PMC8384837, “Expanding the binding specificity for RNA recognition by a PUF domain”

target: PUM1 PUF domain R4-GCG (Homo sapiens, UniProt Q14671 828-1176, N971G;H972C;Q975G); experiment: yeast three-hybrid, YBZ-1, SC-Leu-His + 0.5 mM 3-AT, 4 days; conditions: tags: N-Gal4 AD-HA kept; label: inside an RPR1-promoter hybrid RNA with tandem MS2 sites; ssRNA
Outline: (§1)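 Pumilio-1 PUF domain libraries, randomized at the three base-contacting residues of each repeat, were co-expressed with matching RNA elements from a centromeric plasmid in strain YBZ-1, which carries a LexA–MS2 coat fusion and a HIS3 reporter. Transformants grew for four days on SC-Leu (input) or on SC-Leu-His + 0.5 mM 3-AT (selection), and the repeat regions were PCR-amplified and Illumina-sequenced. The interaction score is the log change in variant frequency from input to selection. That logarithm is base 2, with a pseudocount of 1 where a variant was absent.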

Compared with “GGCUAGAACUAGUGGAUCCCCCGGCGCCCGGCGGCUCGAGCCCGGGUAAGUGUAUAUAGUCUGCAUGCCGCCGGGCGCCAUGCCUGCAGGUCGACUCUAGAAAACAUG”, “GGCUAGAACUAGUGGAUCCCCCGGCGCCCGGCGGCUCGAGCCCGGGUAAGUGUACAUAGUCUGCAUGCCGCCGGGCGCCAUGCCUGCAGGUCGACUCUAGAAAACAUG” is lower in binding signal: 2.61 log2 enrichment (interaction score) for the first, 1.07 log2 enrichment (interaction score) for the second.

“GGCUAGAACUAGUGGAUCCCCCGGCGCCCGGCGGCUCGAGCCCGGGUAAGUGUAAAUAGUCUGCAUGCCGCCGGGCGCCAUGCCUGCAGGUCGACUCUAGAAAACAUG” was tested, and the binding signal was 2.71 log2 enrichment (interaction score).

target: PUM1 PUF domain R5-AGR (Homo sapiens, UniProt Q14671 828-1176, C1007A;R1008G;Q1011R); experiment: as above; conditions: tags: N-Gal4 AD-HA kept; label: inside an RPR1-promoter hybrid RNA with tandem MS2 sites; ssRNA
Outline: as §1

Compared with “GGCUAGAACUAGUGGAUCCCCCGGCGCCCGGCGGCUCGAGCCCGGGUAAGUGUUAAUAGUCUGCAUGCCGCCGGGCGCCAUGCCUGCAGGUCGACUCUAGAAAACAUG”, “GGCUAGAACUAGUGGAUCCCCCGGCGCCCGGCGGCUCGAGCCCGGGUAAGUGUCAAUAGUCUGCAUGCCGCCGGGCGCCAUGCCUGCAGGUCGACUCUAGAAAACAUG” is higher in binding signal: 0.84 log2 enrichment (interaction score) for the first, 3.47 log2 enrichment (interaction score) for the second.

In the case of “GGCUAGAACUAGUGGAUCCCCCGGCGCCCGGCGGCUCGAGCCCGGGUAAGUGUAAAUAGUCUGCAUGCCGCCGGGCGCCAUGCCUGCAGGUCGACUCUAGAAAACAUG”, the binding signal is reported as 0.53 log2 enrichment (interaction score).

target: PUM1 PUF domain R3-FWG (Homo sapiens, UniProt Q14671 828-1176, C935F;R936W;Q939G); experiment: as above; conditions: tags: N-Gal4 AD-HA kept; label: inside an RPR1-promoter hybrid RNA with tandem MS2 sites; ssRNA
Outline: as §1

Compared with “GGCUAGAACUAGUGGAUCCCCCGGCGCCCGGCGGCUCGAGCCCGGGUAAGUGUAAGUAGUCUGCAUGCCGCCGGGCGCCAUGCCUGCAGGUCGACUCUAGAAAACAUG”, “GGCUAGAACUAGUGGAUCCCCCGGCGCCCGGCGGCUCGAGCCCGGGUAAGUGUAAUUAGUCUGCAUGCCGCCGGGCGCCAUGCCUGCAGGUCGACUCUAGAAAACAUG” is lower in binding signal: 7.02 log2 enrichment (interaction score) for the first, 4.85 log2 enrichment (interaction score) for the second.

With “GGCUAGAACUAGUGGAUCCCCCGGCGCCCGGCGGCUCGAGCCCGGGUAAGUGUAAAUAGUCUGCAUGCCGCCGGGCGCCAUGCCUGCAGGUCGACUCUAGAAAACAUG” the binding signal was 4.7 log2 enrichment (interaction score).
